A selection: hits, their analogues and other compounds. The true share with any hit is near 11%.
HPGD block = qHTS Assay for Inhibitors of HPGD (15-Hydroxyprostaglandin Dehydrogenase). Potency, µM, usual class: inhibitors. purified HPGD, NADH fluorescence kinetic, PGE2 substrate. 4.3% of 150,000 active. AID 894, 2007. 15-hydroxyprostaglandin dehydrogenase [NAD(+)] (Homo sapiens), P15428
Target sequence (P15428 whole entry, looked up): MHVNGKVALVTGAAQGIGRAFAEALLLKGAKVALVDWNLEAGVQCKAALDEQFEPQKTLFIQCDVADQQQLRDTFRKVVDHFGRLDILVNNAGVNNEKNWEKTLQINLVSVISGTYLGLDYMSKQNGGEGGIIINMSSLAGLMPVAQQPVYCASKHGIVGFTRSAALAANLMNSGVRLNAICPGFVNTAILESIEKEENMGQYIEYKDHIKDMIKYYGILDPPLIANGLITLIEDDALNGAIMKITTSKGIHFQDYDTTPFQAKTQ
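20 nM HPGD preincubated 15 min at room temperature with compound in 50 mM Tris-HCl pH 8, 0.01% Tween 20. Started with 1 mM NAD+ and 30 uM prostaglandin E2; NADH fluorescence (360/450 nm) read 5 times over 30-s intervals, last minus first.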
ALDH1A1 inh = qHTS Assay for Inhibitors of Aldehyde Dehydrogenase 1 (ALDH1A1) | Aldehyde dehydrogenase 1A1 (Homo sapiens), P00352 | Purified ALDH1A1, NADH fluorescence, propionaldehyde substrate | 7.3% of 220,000 active | Potency, µM (titrated, usually from 75.3 µM), usual class: inhibitors
PNC assembly inh = High Content Assay for Compounds that inhibit the Assembly of the Perinucleolar Compartment. PC3M PTB-GFP, PNC prevalence imaging, 16 h; hits give low values. activity change (PNC), negative = inhibition, % at 10 µM. AID 2417, 2010. 3.1% of 140,000 active;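 active means readout at or below -70, meaning at least 70% loss of cells showing the perinucleolar compartment, a nuclear body marking cancer cells; inconclusive means readout between -30 and a set limit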
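Compounds are pinned in duplicate onto adhered PC3M cells stably expressing GFP-tagged PTB and incubated 16 h at 37 C. Cells are then fixed, nuclei stained with Hoechst, and PNC-positive cells counted.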
Large screens that a line does not name were inactive. Unless noted, the call rests on the fitted dose curve; in most records, active means well fitted inhibition curve with a large enough effect (not every such curve was filed as active); inconclusive means small, poorly fitted or top-dose-only effect, or another doubt; inactive means no such curve, though single readings can be large or run the other way.

COc1ccc(/C=N/N=C2\SC(CC(=O)O)C(=O)N2c2ccccc2)cc1 (centres undefined)	ALDH1A1 inh 20µM
Cc1cccc2sc(NNC(=O)c3cc(=O)c4ccccc4o3)nc12	none (no result: HPGD block, PNC assembly inh)
CC(=O)N(C1=C(O)c2ccccc2C(=O)C1=O)C1CCCCC1	ALDH1A1 inh 10µM
O=C(NC1CCCCC1)C12CC3CC(CC(Cl)(C3)C1)C2	PNC assembly inh inconclusive
CCCn1nnc(NC(=O)C(c2ccccc2)c2ccccc2)n1	none
Cc1cc(N)n(Cc2cccs2)n1	none (no result: HPGD block, PNC assembly inh)
Cc1ccc(/C=N/n2cnc3sc(-c4ccccc4)cc3c2=O)o1	HPGD block inconclusive, ALDH1A1 inh 32µM
COc1ccccc1Nc1ccc(S(=O)(=O)N2CCCCC2)cc1[N+](=O)[O-]	none
COc1ccc(CCN2C(=O)C3C4CCC(C4=C(C)C)C3C2=O)cc1OC (centres undefined)	ALDH1A1 inh 12.6µM
N#Cc1ccsc1NC(=O)COC(=O)c1cc2ccccc2cc1O	PNC assembly inh inconclusive
Cc1ccc(NC(=O)CN2C(=O)S/C(=C\c3ccc(-c4cccc(C(=O)O)c4C)o3)C2=O)cc1C	none (no result: HPGD block, PNC assembly inh)
Cc1ccc(NC(=O)Nc2ccno2)cc1	none (no result: HPGD block, PNC assembly inh)
O=[N+]([O-])c1ccc(OCCOc2ccccc2/C=N/n2cnnc2)cc1	none (no result: HPGD block, PNC assembly inh)
Cn1cnnc1SCC(=O)NCCC(c1ccccc1)c1ccccc1	none
O=C(CC1C(=O)NCCN1Cc1ccc(F)cc1)NCCCn1cccn1 (centres undefined)	none (no result: HPGD block, PNC assembly inh)
O=C(O)[C@@H](Cc1c[nH]c2ccccc12)C(=O)NO	none (no result: PNC assembly inh)
Cc1csc(N/N=C\c2cccnc2)n1	ALDH1A1 inh 11µM (no result: HPGD block, PNC assembly inh)
O=C(N/N=C\c1ccc(-c2ccccc2[N+](=O)[O-])o1)C1COc2ccccc2O1 (centres undefined)	ALDH1A1 inh inconclusive, PNC assembly inh inconclusive
OCCC1CN(Cc2cnc(N3CCOCC3)s2)CCN1C1CCCC1 (centres undefined)	none (no result: HPGD block, PNC assembly inh)
Cc1ccc(-c2nc3cnccn3c2Nc2ccc3c(c2)OCO3)cc1	ALDH1A1 inh inconclusive, PNC assembly inh inconclusive
CCC(CO)NCCNC(CC)CO (centres undefined)	PNC assembly inh inconclusive
CC(C)(C)OC(=O)N/N=C/c1c[nH]c2ccccc12	PNC assembly inh -109
CCOC(=O)C1CCN(C(=O)C(C)Sc2ccc(Cl)cc2)CC1 (centres undefined)	ALDH1A1 inh inconclusive
CNC(=O)NC(=O)COC(=O)c1ccc(-n2c(C)ccc2C)cc1	PNC assembly inh -115 (no result: HPGD block)
COc1cccc(-c2nc(-c3ccccc3)[nH]c(=O)c2C#N)c1	HPGD block 15.8µM, PNC assembly inh inconclusive
CCC(C)Nc1nc(-c2ccc3c(c2)NC(=O)CO3)cs1 (centres undefined)	ALDH1A1 inh 3.55µM
Cc1noc(NS(=O)(=O)c2cccc3c(N(C)C)cccc23)c1C	HPGD block inconclusive (no result: PNC assembly inh)
Cc1ccc(/C([O-])=C(/C(=S)NCc2ccco2)[n+]2ccccc2)cc1	none
CCCCCCCCC(=O)Nc1cc(C)ccc1OC	PNC assembly inh -100
O=C(N/N=C/c1cccs1)[C@H]1C[C@@H]1c1ccccc1	none
O=C(COC(=O)c1ccc(-c2nnc(-c3ccccc3)o2)cc1)c1ccccc1	none
Cc1ccc(NC(=O)CSc2nnc(CNC(=O)c3c(F)cccc3Cl)o2)cc1	PNC assembly inh -91
CCc1ccc(NC(=O)CSc2nc3ccccc3c(=O)n2CCCC(=O)NCCCN2CCOCC2)cc1	none (no result: HPGD block, PNC assembly inh)
Cc1ccc(SCCNC(=O)c2ccccc2C)cc1	HPGD block 15.8µM
COC(=O)c1c(CSc2ccc(C)c(C)c2)noc1C(=O)NCc1ccc(OC)cc1	HPGD block 7.1µM, ALDH1A1 inh inconclusive
Cc1cc(NC(=O)c2c(Cl)cnn2C)no1	PNC assembly inh inconclusive
COCCOC(=O)C1=C(C)NC(=O)NC1/C=C/c1ccccc1 (centres undefined)	none
CCOc1cc(/C=N/n2cnnc2)ccc1OS(=O)(=O)c1ccccc1	ALDH1A1 inh 13µM (no result: HPGD block, PNC assembly inh)
COc1cc2c(cc1OC)C(=S)NC(C)(C)C2	ALDH1A1 inh 25.1µM
Cc1ccc2[nH]c(=O)c(CN(CCO)Cc3nnnn3CCc3ccccc3)cc2c1	ALDH1A1 inh inconclusive
COc1ccc(N=C2SC(CC(=O)Nc3ccccc3OC)C(=O)N2Cc2ccco2)cc1 (centres undefined)	HPGD block inconclusive, PNC assembly inh -104
Oc1ccc2ccccc2c1N=Nc1ccccn1	HPGD block 31.6µM, ALDH1A1 inh inconclusive
C/C(=N\NC(=O)c1ccccc1)c1ccc(N2CCCCC2)cc1	PNC assembly inh inconclusive
C=CCOc1ccc2c(c1)c(=O)cc(C(=O)O)n2CC	none (no result: HPGD block, PNC assembly inh)
CNC(=O)c1sccc1-n1cccc1	none
Cc1sc(NC(=S)NC(=O)CCc2ccccc2)c(C(N)=O)c1C	ALDH1A1 inh inconclusive, PNC assembly inh -121
C/C=C1/NN(CCCN2CCN(c3cccc(Cl)c3)CC2)C(=O)N1CCOc1ccccc1	none (no result: PNC assembly inh)
CNC(=S)NNc1nc(C)cc(C)n1	none (no result: HPGD block, PNC assembly inh)
Cc1ccc(SCc2nnc(NC(=O)c3ccccc3)s2)cc1	none
Cc1ccc(C(=O)NCCCNc2ccccc2[N+](=O)[O-])cc1	ALDH1A1 inh 2.2µM (no result: HPGD block, PNC assembly inh)
Cn1cnnc1Sc1ccc(C(=O)NCCC(c2ccccc2)c2ccccc2)cc1[N+](=O)[O-]	ALDH1A1 inh 20µM
Cc1cc(C(=O)CSc2nc3ccccc3o2)c(C)n1CC1CCCO1 (centres undefined)	PNC assembly inh inconclusive
O=c1[nH]c(-c2ccncc2)nc2ccccc12	HPGD block 7.1µM, ALDH1A1 inh 7.9µM
Cc1ccc(S(=O)(=O)NCCc2ccncc2)cc1	ALDH1A1 inh inconclusive
O=C(NCC1CCCO1)NC1CCCCC1 (centres undefined)	HPGD block 28.2µM, PNC assembly inh inconclusive
Cc1ccc(OCC(=O)Nc2nnn(C)n2)c(C)c1	none
O=C(Nc1ccccc1F)C1CCCN(S(=O)(=O)c2ccccc2)C1 (centres undefined)	none (no result: HPGD block, PNC assembly inh)
O=C(N/N=C/c1c[nH]c2ccccc12)c1cc(-c2ccc3ccccc3c2)n[nH]1	HPGD block inconclusive, PNC assembly inh -113
O=C(NC1CCCCC1)C(c1ccc2ncccc2c1)N(Cc1ccc(F)cc1)C(=O)c1ccc2c(c1)OCCO2 (centres undefined)	ALDH1A1 inh inconclusive
COc1cccc(Nc2ncc3ncc(=O)n(C[C@H]4CCCO4)c3n2)c1	none (no result: HPGD block, PNC assembly inh)
C/C(Cl)=C\CNC(C)c1ccccc1 (centres undefined)	none
Cn1c(N/N=C/c2c[nH]c3ccccc23)nc2ccccc21	HPGD block inconclusive, ALDH1A1 inh 15.8µM
Cc1cc(-c2n[nH]c(=S)n2/N=C/c2cccs2)n[nH]1	HPGD block inconclusive
COc1ccc(C2C(C(=O)OCC(=O)N3CCCCC3)CCC(=O)N2c2ccc(OC)cc2)cc1 (centres undefined)	ALDH1A1 inh inconclusive
CC(=O)OC[C@@H]1O[C@H](C/C=N\O[C@@H](C)c2cc(-c3c(C)cc(C)cc3C)no2)C=C[C@@H]1OC(C)=O	none (no result: HPGD block, PNC assembly inh)
